Results: PubChem BioAssay (NCI)
The panel holds about 83,000 compounds, 20% with a hit somewhere; the sample as a whole holds those more often.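 For each line, cells grew in 96-well plates with the test compound present at a single concentration for 48 hours.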 Values without a mark were called inactive. Activity calls are given as the source filed them. The calls were made as follows: active = growth percent below 10; inactive = the rest.

Assays:
Experiment in all cases: NCI-60 one-dose screen, 48 h (100 = growth as untreated, 0 = no growth, -100 = all killed)
Details in all cases: 10 µM unless noted
NCI-H23 lung = tested on: NCI-H23 lung
NCI-H226 lung = tested on: NCI-H226 lung
NCI-H322M lung = tested on: NCI-H322M lung
HOP-62 NSCLC = tested on: HOP-62 NSCLC
NCI-H460 lung = tested on: NCI-H460 lung
HOP-92 NSCLC = tested on: HOP-92 NSCLC
NCI-H522 lung = tested on: NCI-H522 lung
A549/ATCC NSCLC = tested on: A549/ATCC NSCLC
786-0 renal = tested on: 786-0 renal
COLO 205 colon = tested on: COLO 205 colon

Row | Compound | growth (NCI-H23 lung) | growth (NCI-H226 lung) | growth (NCI-H322M lung) | growth (HOP-62 NSCLC) | growth (NCI-H460 lung) | growth (HOP-92 NSCLC) | growth (NCI-H522 lung) | growth (A549/ATCC NSCLC) | growth (786-0 renal) | growth (COLO 205 colon)
1 | O=C(Nc1ncc(Cc2cc(Cl)ccc2Cl)s1)c1cccs1 | 71.6% | 81% | 62.7% | 55.1% | 33.8% | 48.4% | 43.9% | 38.3% | 78.3% | 67.5%
2 | COC(=O)C1=C(C(=O)ON)C2C=CC1(C(Cc1ccccc1)Nc1ccccc1)O2 (stereo not given) | 89.4% | 107% | 93.3% | 105% | 103% | 46.5% | -77.4% (active) | 96.1% | 93% | -72% (active)
3 | CCN1CCN(CCNc2nccc(-c3c(-c4cccc(OC)c4)nc4occn34)n2)S1(=O)=O | 105% | 92.2% | 111% | 129% | 96.7% | 84.5% | 89.5% | 101% | 113% | 42.6%
4 | CN1[C@@H]2CC[C@H]1/C(=C\c1ccccc1)C(=O)/C2=C/c1ccccc1 | 29.7% | 45.8% | 51.2% | 95.8% | 13.8% | 84.3% | 48.2% | 45.3% | 45.3% | 12.9%
5 | COc1cc(C2C3=C(COC3=O)N(CCO)c3cc4c(cc32)OCO4)cc(OC)c1OC (stereo not given) | 12.2% | 6.36% (active) | 50.3% | 12.6% | -54.3% (active) | 52.1% | -13% (active) | 30.8% | 9.85% (active) | -84.3% (active)
6 | CC(=O)O[C@H]1Cc2c([nH]c3ccccc23)[C@@H](c2ccc(Cl)cc2)N1C(=O)CCNC(C)(C)C | 84.5% | 69% | 65.9% | 69.1% | 37.5% | 14.1% | 63.9% | 76.3% | 53.1% | 53.7%
7 | O=C(c1nc2ccccc2[nH]1)C1C(c2ccc(Br)cc2)C2CC3CCCC[C@H]3N2[C@@]12C(=O)Nc1cc(Cl)ccc12 (stereo not given in full) | 54.5% | 51.8% | 56.1% | 62.4% | 16.8% | 52.1% | 59.1% | 33% | 42% | 21.8%
8 | COc1ccc(/C=C2\COc3ccc(-c4ccccc4)cc3C2=O)c(OC)c1 | 77.9% | 86.6% | 90.2% | 120% | 83.4% | 109% | 39.7% | 90.9% | 83.2% | 124%
9 | O=C(CCN1CCCC1)Nc1ccc2c(Nc3ccc(F)cc3)c3ccccc3nc2c1 | -12.8% (active) | 42.7% | -14.6% (active) | -12.5% (active) | -66.4% (active) | 4.17% (active) | -22.6% (active) | -21.8% (active) | -35.9% (active) | -33.2% (active)
10 | COc1cc2c(c(O)c1Br)C(=O)c1c(O)cc(C[C@H](C)O)cc1[C@H]2[C@H]1c2cc(C[C@H](C)O)cc(O)c2C(=O)c2c1cc(OC)c(Br)c2O | 6.19% (active) | 14.3% | 17.2% | 16.5% | 0.308% (active) | -21.3% (active) | 2.22% (active) | 11.1% | 10.4% | -35.3% (active)
11 | N#CC(C(=O)/C(=N/NC(=O)c1ccccc1O)C(C#N)c1ccccc1)c1ccccc1 (stereo not given) | 55.5% | 70.5% | 68.4% | 30.8% | 24.3% | 40.4% | 67.9% | 20.1% | 85.9% | 105%
12 | Cc1cc2nc3c4cc([N+](=O)[O-])ccc4n(CCN(C)C)c3nc2cc1C | -26.8% (active) | -25.3% (active) | -15.1% (active) | 5.3% (active) | 1.25% (active) | -10.7% (active) | -17% (active) | -45.8% (active) | 5.9% (active) | -42.3% (active)
13 | CCCNC(=O)Oc1ccc(/C(=C(\C)c2ccccc2)c2ccc(OCCCN(C)C)cc2)cc1 | 75.6% | 102% | 81.2% | 78.3% | 75.1% | 68.2% | 79.6% | 70% | 58.6% | 52.8%
